# Data: PubChem BioAssay AID887 (National Center for Advancing Translational Sciences (NCATS), 2007)
# In all, about 74,000 compounds went through this assay and about 1,100 (1.5%) were called active. Inconclusive results (about 5%) are left out. Many of the other results were omitted from the sample, so actives are more common in it than they were. Unmarked numbers belong to inactive results. Calls come from the whole dose curve; as a rule, active = well fitted inhibition curve with a large enough effect; inconclusive = small, poorly fitted or top-dose-only effect; inactive = no such curve, though single readings can be large or run the other way.
# Biological target: Polyunsaturated fatty acid lipoxygenase ALOX15 (Homo sapiens) (UniProt P16050)
# Sequence (P16050 whole entry, looked up): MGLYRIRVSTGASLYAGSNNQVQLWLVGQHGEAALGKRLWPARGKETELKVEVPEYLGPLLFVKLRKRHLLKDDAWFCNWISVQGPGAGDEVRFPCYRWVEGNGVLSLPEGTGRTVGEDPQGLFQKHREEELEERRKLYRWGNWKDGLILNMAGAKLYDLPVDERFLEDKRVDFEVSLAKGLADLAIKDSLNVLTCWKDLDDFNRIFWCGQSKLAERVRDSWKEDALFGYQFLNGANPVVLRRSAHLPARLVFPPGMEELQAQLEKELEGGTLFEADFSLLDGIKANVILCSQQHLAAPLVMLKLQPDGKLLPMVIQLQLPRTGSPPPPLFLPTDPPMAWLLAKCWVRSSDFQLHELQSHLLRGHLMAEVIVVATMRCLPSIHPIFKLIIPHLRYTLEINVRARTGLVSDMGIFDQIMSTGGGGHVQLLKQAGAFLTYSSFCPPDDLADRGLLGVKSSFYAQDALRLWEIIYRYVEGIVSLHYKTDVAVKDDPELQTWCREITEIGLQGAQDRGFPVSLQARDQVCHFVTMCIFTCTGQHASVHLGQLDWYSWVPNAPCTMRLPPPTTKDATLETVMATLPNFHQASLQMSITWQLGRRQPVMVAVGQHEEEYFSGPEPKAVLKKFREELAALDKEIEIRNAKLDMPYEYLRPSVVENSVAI
# Assay: qHTS Assay for Inhibitors of 15-hLO (15-human lipoxygenase); note: nearly all actives have a fitted effect of over 55% in size
# Conditions: purified 15hLO-1, xylenol orange hydroperoxide absorbance; series mostly up to 57.1 µM; activity change, negative = inhibition: at the top concentration
# Text: Assay Overview: NIH Molecular Libraries Screening Centers Network [MLSCN] NIH Chemical Genomics Center [NCGC] MLSCN Grant: MH081283-01A1 PI Name: Holman, T.R., University of California, Santa Cruz Human lipoxygenase 15hLO-1 is a member of the closely related lipoxygenase family of enzymes which catalyze the site-specific oxidation of arachidonic acid to various hormone precursor molecules and as such is a candidate for drug development in a variety of disease areas, such as cancer and inflammation. Inhibition of 15hLO-1 activity was screened by utilizing arachidonic acid as a substrate. The extent of hydroperoxide product formation was measured by a secondary chromogenic reaction in which xylenol orange (XO, Sigma-Aldrich, cat. number 39,818-7) reacts with the ferric ions produced from the reaction between the hydroperoxide and ferrous ions. The Fe(III)-XO complex is characterized with red-shifted absorbance at 560 nm. A purified preparation of human 15hLO-1 was supplied by Professor Ted Holman, University of California, Santa Cruz.
# Assay Protocol: Buffer: 25 mM Hepes pH 7.5, 0.01% Triton X-100. Reagents/Controls: Buffer in columns 3 and 4 as negative control (no enzyme). Substrate solution: 50 uM arachidonic acid (Sigma-Aldrich, St. Louis, MO) final concentration dispensed throughout the plate. Enzyme: 40 nM 15hLO-1 final concentration in columns 1, 2, 5-48. Column 1 is neutral (100% activity). Column 2 contained pin-transferred titration of NDGA (nordihidroguaiaretic acid, Sigma-Aldrich, N 5023, top concentration 10 mM in DMSO, then 1:2 dilution in duplicate). (Dilution factor: 23 nL into 4 uL.) Chromogenic detection reagent (divalent iron/xylenol orange, Fe-XO): 200 uM xylenol orange plus 300 uM ferrous ammonium sulfate prepared freshly in 50 mM sulfuric acid. Assay Steps: Three uL of enzyme were dispensed to 1536-well Greiner black clear bottom plates. Compounds and controls (23 nL) were transferred via Kalypsys PinTool. The plates were incubated for 15 min at room temperature, and then 1 uL of substrate solution was added to start the reaction. After room temperature incubation for 6 minutes, 4 uL of Fe-XO solution was added to each well followed by a short spin (1000 rpm, 15 sec) and the plates were then incubated for 30 min. The absorbance at 405 and 573 nm were measured using ViewLux (Perkin-Elmer) High-throughput CCD imager and absorbance protocol settings. The 573-to-405 absorbance ratio was used to compute reaction progress.
# % is set by controls: 0 for no effect and ±100 for the full control effect; potency is the fitted concentration of half-maximal effect.
SMILES,Potency,"activity change, negative = inhibition"
C[C@@]12CCC3C(CC[C@@H]4CC(O)CC[C@@]34C)C1CCC2O (stereo not given in full),–,0.523%
CNC(C)[C@@H](O)c1ccccc1 (stereo not given in full),–,1.77%
CC1=CC(=O)C2=C(C)C[C@H](O)[C@H]3[C@H](C)C(=O)O[C@@H]3C12 (stereo not given in full),–,0.0263% [at 25.6 µM]
COC(=O)N(c1ccc(OC)cc1)P1(=S)OCCC(C)O1 (stereo not given),3.98 µM (active),–
CCN1C[C@]2(COC)C(O)C[C@H](OC)[C@@]34C5C[C@]6(O)C(OC)C(O)[C@](OC(C)=O)(C5C6OC(=O)c5ccccc5)C(C(OC)C23)C14 (stereo not given in full),–,-2.83%
COc1ccc2c3c1OC1CC(O)C=C[C@@]31CCN(C)C2 (stereo not given in full),–,-0.861%
Clc1ccc(C(c2ccc(Cl)cc2)n2cc[n+](C[C@@H](OCc3ccc(Cl)cc3Cl)c3ccc(Cl)cc3Cl)c2)cc1,20 µM (active),–
N#Cc1c(Cl)c(Cl)c(Cl)c(C#N)c1Cl,–,-5.52%
CC[C@@H]1CN2CC[C@@H]1C[C@H]2[C@H](O)c1ccnc2ccc(OC)cc12,–,-20.9% [at 25.6 µM]
CC(=O)OC1C2CCC3C1(CC(O)[C@@]1(O)[C@@H](CC(O)C1(C)C)[C@]3(C)O)C[C@@]2(C)O (stereo not given in full),–,1.91%
CN1C2CC3CC1C(O3)C2O (stereo not given),–,-1.11%
CCC(C)C(=O)O[C@@H]1C[C@@]2(C)C(c3ccoc3)OC(=O)CC23OC2(C)O[C@@]14[C@@]1(C)C(CC(=O)OC)C5(C)CC1(O)C(O)(C5OC(=O)C1(C)OC1C)C(OC(C)=O)[C@@]34O2 (stereo not given in full),–,1.08%
CNCC[C@H](Oc1ccc(C(F)(F)F)cc1)c1ccccc1,inactive,–
CN(C)C1C(=O)C(C(N)=O)=C(O)[C@@]2(O)C(=O)C3=C(O)c4c(O)cccc4[C@@](C)(O)C3C[C@@H]12 (stereo not given in full),–,3.68% [at 25.6 µM]
CC(C)(Cc1c[nH]c2ccc(Cl)cc12)NCCOc1ccccc1OCC1CC1,12.6 µM (active),–
